The values below come from PubChem BioAssay (EPA / NIEHS).

Structures are written as SMILES. The source made the active and inactive calls. Rule for the calls: active = hit-call score of the fitted dose curve at least 0.9, where 1 is the maximum; inactive = score below 0.9.

One assay can be described thus: ATG_M_32_CIS: Attagene CIS-FACTORIAL HepG2 Assay for M32 Transcription Factor (Internal Marker) (AID 2282949).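 Note: background control marker of the multiplexed CIS panel rather than a real target.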 The conditions noted are these: HepG2 Attagene cis-factorial M32 reporter, mRNA; actives raise or lower the signal. The essentials:
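HepG2 cells transiently transfected with multiplexed cis-regulated reporter units, dosed 24 h. Reporter mRNA quantified by RT-PCR, 6-FAM labelling, HpaI digestion and capillary electrophoresis; bidirectional fit vs DMSO.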
In the case of `CCCN(CCC)c1c([N+](=O)[O-])cc(C(F)(F)F)c(N)c1[N+](=O)[O-]`, the compound was classed as inactive.

On to `COC(=O)c1ccccc1C(=O)O`, for which the outcome was inactive.

Turning to `C=CCOC(Cn1ccnc1)c1ccc(Cl)cc1Cl` (configuration not stated), the outcome was inactive.

For the compound `CSC(=O)c1cccc2nnsc12`, the result was inactive.

Regarding `CC(=O)S[C@@H]1CC2=CC(=O)CC[C@]2(C)[C@H]2CC[C@@]3(C)[C@@H](CC[C@@]34CCC(=O)O4)[C@H]12`, the compound was called inactive.

As for `c1ccc2[nH]c(-c3cscn3)nc2c1`, the compound was classed as inactive.

For `C[C@]12C[C@H](O)[C@H]3[C@@H](CCC4=CC(=O)CC[C@@]43C)[C@@H]1CC[C@@H]2C(=O)CO`, the call was inactive.

Take `OB(O)O`: the outcome was inactive.

For `S=C(S)NCCNC(=S)S.[Mn+2].[S-]C([S-])=NCCN=C([S-])[S-].[Zn+2]`, the call was inactive.

As for `COC(=O)c1ccc(CNS(C)(=O)=O)cc1S(=O)(=O)NC(=O)Nc1nc(OC)cc(OC)n1`, the outcome was inactive.

Regarding `O=C(c1ccccc1)C1CCCCC1`, the result was inactive.

As for `COC(=O)c1c(Cl)nn(C)c1S(=O)(=O)NC(=O)Nc1nc(OC)cc(OC)n1`, the compound was classed as inactive.

The nature of another assay: ATG_M_06_CIS: Attagene CIS-FACTORIAL HepG2 Assay for M06 Transcription Factor (Internal Marker) (AID 2282950). The note with it: HepG2 Attagene CIS-FACTORIAL M06 internal marker reporter; actives raise or lower the signal. The gist of the method:
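Internal background marker within multiplexed cis-reporter HepG2 system. Cells transiently transfected, dosed 24 h; reporter mRNA measured by RT-PCR, HpaI digestion and capillary electrophoresis. Bidirectional fit relative to DMSO.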
With `CCCCOC(=O)[C@@H](C)Oc1ccc(Oc2ccc(C(F)(F)F)cn2)cc1`, the call was inactive.

For the compound `CCOC(=O)c1ccc(O)cc1`, the compound was called inactive.

Regarding `COC(=O)c1ccccc1S(=O)(=O)NC(=O)Nc1nc(OC(F)F)cc(OC(F)F)n1`, the compound was called inactive.

As to `COC(=O)c1cccc(C)c1S(=O)(=O)NC(=O)Nc1nc(OCC(F)(F)F)nc(N(C)C)n1`, the result was inactive.

Regarding `CCC(O)=C1C(=O)CC(C(=O)O)CC1=O` (configuration not stated), the result was inactive.

In the case of `CCCCOC(=O)C(C)Oc1ccc(Oc2ccc(C(F)(F)F)cn2)cc1` (configuration not stated), the call was inactive.

For the compound `COC(=O)CSc1cc(N=c2sc(=O)n3n2CCCC3)c(F)cc1Cl`, the compound was classed as inactive.

As to `COc1nc(C)nc(NC(=O)NS(=O)(=O)c2ccccc2OCCCl)n1`, the compound was classed as inactive.

For `N[C@@H](Cc1cc(I)c(Oc2ccc(O)c(I)c2)c(I)c1)C(=O)O`, the call was inactive.

In the case of `CCCCC(CC)CN1C(=O)C2C3C=CC(C3)C2C1=O` (configuration not stated), the call was inactive.

As to `C[C@]12CC[C@@H]3c4ccc(O)cc4C[C@@H](CCCCCCCCCS(=O)CCCC(F)(F)C(F)(F)F)[C@H]3[C@@H]1CC[C@@H]2O` (some centres not stated), the result was inactive.

In the case of `CC(C)CCCCCCc1ccc(O)cc1`, the call was inactive.

As to `O=C(c1ccc(O)cc1O)c1ccc(O)cc1O`, the outcome was inactive.

For the compound `CN(C)C(=O)Nc1ccc(Cl)c(Cl)c1`, the compound was called inactive.

`COCCO`: the call was inactive.

As to `N#CSCSc1nc2ccccc2s1`, the result was inactive.

As to `CCOC(=O)COc1cc(-n2ncc(C(F)(F)F)c(C)c2=O)c(F)cc1Cl`, the outcome was inactive.

For the compound `C#C[C@]1(O)CC[C@H]2[C@@H]3CCC4=CC(=O)CC[C@@H]4[C@H]3CC[C@@]21CC`, the compound was called inactive.

Turning to `CCCN(CCC)c1c([N+](=O)[O-])cc(C(F)(F)F)c(N)c1[N+](=O)[O-]`, the call was inactive.

Regarding `COC(=O)c1ccccc1C(=O)O`, the outcome was inactive.

`C=CCOC(Cn1ccnc1)c1ccc(Cl)cc1Cl` (configuration not stated): the call was inactive.

As to `CSC(=O)c1cccc2nnsc12`, the result was inactive.

Consider `CC(=O)S[C@@H]1CC2=CC(=O)CC[C@]2(C)[C@H]2CC[C@@]3(C)[C@@H](CC[C@@]34CCC(=O)O4)[C@H]12`, for which the outcome was inactive.

With `c1ccc2[nH]c(-c3cscn3)nc2c1`, the compound was called inactive.

With `C[C@]12C[C@H](O)[C@H]3[C@@H](CCC4=CC(=O)CC[C@@]43C)[C@@H]1CC[C@@H]2C(=O)CO`, the result was inactive.

For the compound `OB(O)O`, the call was inactive.

As for `S=C(S)NCCNC(=S)S.[Mn+2].[S-]C([S-])=NCCN=C([S-])[S-].[Zn+2]`, the compound was called inactive.

Consider `COC(=O)c1ccc(CNS(C)(=O)=O)cc1S(=O)(=O)NC(=O)Nc1nc(OC)cc(OC)n1`, for which the call was inactive.

In the case of `O=C(c1ccccc1)C1CCCCC1`, the outcome was inactive.

For the compound `COC(=O)c1c(Cl)nn(C)c1S(=O)(=O)NC(=O)Nc1nc(OC)cc(OC)n1`, the compound was classed as inactive.
